Measurements reported in the supplement of paper PMC6555819.

Columns and labels:
Assay in all cases: PBM binding z-score (relative to random genomic background probes); higher = stronger binding; sequences stand for … in GC…GCGATTGACAGCGTAGAATGAAGG
[1] = tested on: RARb homodimer (NR concentration 270 nM)
In short: (§1)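 Random background probes are the reference for binding z-scores. These scores derive from regression-normalized fluorescence on custom Agilent 4×180K protein-binding microarrays incubated 1 h with ligand-free nuclear receptor dimers. Binding was detected with antibodies against each partner (one per run).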

[2] = tested on: RARg:RXRa (NR concentration 270 nM, RXRa partner concentration 90 nM)
In short: as §1

[3] = tested on: RARg homodimer (NR concentration 270 nM)
In short: as §1

[4] = tested on: RXRa DBDmut IVT, anti-RXR (DBD mutation: RXRa K156A/R161A, NR concentration 90 nM)
In short: as §1

[5] = tested on: RXRa homodimer (NR concentration 180 nM)
In short: as §1

[6] = tested on: THRa:RXRa (NR concentration 90 nM, RXRa partner concentration 90 nM)
In short: as §1

[7] = tested on: THRa homodimer (NR concentration 90 nM)
In short: as §1

[8] = tested on: VDR homodimer (NR concentration 270 nM)
In short: as §1

Sequence	PBM binding z-score [1]	PBM binding z-score [2]	PBM binding z-score [3]	PBM binding z-score [4]	PBM binding z-score [5]	PBM binding z-score [6]	PBM binding z-score [7]	PBM binding z-score [8]
CGTCCACGGTCAATGCTAGGTCAGTGAAAGCATT	3.02	3.59	3.1	0.356	0.354	2.12	0.347	-0.19
CCGACTGGGGCAAAGGTGACCATACTCAGTACGA	1.44	1.9	1.13	-0.244	2.04	0.896	-0.0809	-0.471
CGAACTAGGTCAAGAGGTCAAAGTCCGCTTCCCG	5.66	8.2	7.63	2.69	8.43	4.34	2.51	3.88
GCTTGTAGATCAAGGTCAAGAAAGACTAAGCTAA	3.18	3.61	3.42	1.03	3.6	3.36	1.74	1.37
TCTTGTAGATCAACAGGAGGTTACGAAAGATCGA	0.979	1.06	0.394	0.347	1.19	1.5	-0.205	0.0245
ATGTGTAGGTTAAGGGTCATTCAGGTTGGTTCGC	4.06	4.95	3.99	2.14	6.33	3.69	2.32	5.37
AATACAGCGTCACTAGGCCAGAGTAGGTACGAAT	-0.144	-0.145	0.173	-0.271	-0.094	-0.216	-0.342	-0.308
ACAGACACGTGATGAAGGTAACTCAGGCTATCAT	-0.0735	0.142	0.316	0.207	0.38	0.724	0.228	-0.42
ATCTCTAGGTACGACTCAGTTCAGTGAAGAACGC	0.848	0.255	0.331	1.19	0.123	0.879	0.878	2.02
AATACAGGGGCACTAGGCCAGAGTAGGTACGAAT	0.82	0.814	0.835	0.764	0.611	0.473	-0.285	0.185
ATATGTAGGCTAAGGGTCATTCAGGTTGGTTCGC	3.85	3.93	2.76	2.03	4.31	3.16	1.17	3.63
TCATATACGTAAAGGTGAAAGTCGAACGATATGA	1.53	1.65	1.22	0.638	2.1	1.13	-0.853	-0.424
GCTAGTTGGTCAGGAAAAGGTCACACACCGGTCG	5.07	5.34	4.46	0.286	4.98	3.52	1.64	1.68
TCATATAGGTAAATGCTAGGTGCAAGTCCGATCT	-0.219	0.325	0.13	1.51	0.838	0.121	0.135	0.597
ACCTCTAGGTAACAAGTTCAGTGAAAGAGAGGAC	1.85	1.11	1.08	0.979	0.678	1.21	0.425	2.2
CCTAACGGGTCACTGACAGGTTATAGCATTTGGA	2.94	5.4	4.16	1.48	4.09	2.46	-0.159	0.931
TCTAGTTGGTCACGGAGGTCACATACGACGGGTA	4.57	4.42	4.92	1.16	4.57	3.68	2.58	2.84
TGTCAAAGTTCAAAGGTAATGTAAGTATCCACAC	3.63	5.97	5.84	4.44	6.5	3.15	-0.177	3.96
TAGCCTAGGTCATGCGTGCCAGTATAGTGTCGGC	3.14	3.78	3.75	0.805	2.85	2.96	1.22	0.552

Sequence	PBM binding z-score [1]	PBM binding z-score [2]	PBM binding z-score [3]	PBM binding z-score [4]	PBM binding z-score [5]	PBM binding z-score [6]	PBM binding z-score [7]	PBM binding z-score [8]
GCTTGCGGGTCAAAGGTTATAGCATGAATAGAAT	2.73	6.3	4.14	2.1	8.79	3.83	-0.22	0.927
TCTTGTAGATCAAAGGTTAAAAAAGCCGAAGCCT	1.22	1.79	0.557	0.941	3.35	1.44	-0.334	0.177
ATCGAAAGGTCGTGAGGTGAGTATACAGAAAGGC	3.07	4.69	3.9	1.42	4.97	3.45	1.47	1.09
CCTACTGGGCCAGCAGGTCATTGATATCAACGTT	2.26	2.03	1.62	-0.531	1.6	1.86	0.347	0.812
AGTCAAAGTTCAACTAGGTAACGTAAGATATGCT	3.9	5.82	6.57	4.34	4.89	3	0.196	4.09
CCTACTGAGCCAAAGGTCATTGATTCCAATGCTC	4.56	5.34	4.83	2.32	5.76	3.33	1.26	3.3
CCAGACAGGTGAGAAGGCAACTCAGCCTCGATTA	0.103	0.0395	0.271	0.0472	0.0532	-0.202	-0.363	0.221
TCTCGGAGGATACGAAAGGTCAGAGCTCGACATC	4.38	4.12	3.73	0.587	4.38	2.98	0.363	0.361
CGTCCAAGGTCAGCAGCTCAGTGAAAGCGACGTG	3.86	5.03	5.8	2.64	4.07	3.44	1.99	0.868
CTCGAAAGGTCGGTTGAGGTGAGGATACGGATAA	2.54	3.23	2.94	0.698	2.43	5.04	2.21	0.231
GCAGACAGGTGAAACGGAGGTAACTCAGGGTGGC	0.345	1.4	0.25	-0.66	0.757	1.83	-0.0224	-0.566
CGTCCAAGGTCAGAGCGGTCAGTGAATGCCGAGT	4.33	5.22	6.15	2.61	3.84	3.6	1.54	2.42
CATACAGGGTCAGCTGGGCCAGAGTAGGGACGGC	3.31	4.6	4.97	1.48	4.64	3.12	0.678	1.18
TCTTGTAGATCAAGCAGGTCAAGAAAGCCTGAGT	2.28	1.43	1.35	0.714	1.66	2.01	0.223	0.53
AATCAAAGTTCACTAGGTAACGTAAGATTCAGCT	3.41	4.44	4.91	4.32	3.38	2.02	0.0511	3.46
ATCTCTAGGTAAGACTCAGTTCAGTGAAGAACGC	0.723	0.0914	0.115	0.479	-0.0944	0.922	0.796	1.42
AGAATGTGGTTACCAAAGATCAGGGAAACGCTTG	-0.487	0.0233	0.17	-0.485	0.156	-0.05	-0.409	-0.534
GGAACGAGGGCATTCGAGTTGATATCATGGCGAT	0.726	1.25	1.52	2.79	0.858	3.38	-0.359	2.91
CGTCCAAGGGCAAGGTCAGTGAAAGAGACTCGAA	3.82	3.23	4.43	1.07	2.23	2.9	1.11	1.21

Sequence	PBM binding z-score [1]	PBM binding z-score [2]	PBM binding z-score [3]	PBM binding z-score [4]	PBM binding z-score [5]	PBM binding z-score [6]	PBM binding z-score [7]	PBM binding z-score [8]
ATCTCTAGGTAAAGTTCTGTGAAAGATCGATAGA	-0.0506	0.0649	0.264	0.162	-0.238	0.488	0.369	0.0394
CTCGAAAGGTCGGCTGAGGTGAGTATACGGATAA	2.61	3.82	3.8	0.843	3.44	5.13	1.12	0.549
GCGACTGGGGCATCAACAGGTTACCATAACTTAA	1.25	0.983	0.509	0.306	0.415	0.721	-0.0396	-0.142
TCTCAGAGGACACGAAGGTCAGAGCTTTCCAGAG	3.88	3.73	4.66	1.38	1.97	2.79	0.738	1.62
GCAGACAGGTGAAACGCAGGTAACTCCGGGTGGC	0.0338	0.702	-0.185	-0.71	0.572	1.32	-0.603	-0.791
GGAACGAGGGCATTCGCGTTGATAGCATGGCGAT	0.582	0.978	1.21	2.75	0.746	1.08	-0.426	1.79
ATATGTAGGTTAGTTGGGGTCATTCAGACTAGGC	3.96	4.34	2.99	2.64	6.03	5.13	3.99	5.97
AATACAGGGTCACTAGTCCAGAGTAGGTACGAAT	3.23	4.5	4.83	2.7	4.87	3.31	1.32	2.27
CCTGACGGGTCACTGACAGGTTATAGCATTTGGA	2.98	5.4	4.25	1.04	4.25	2.44	0.0984	0.76
TCATATAGGTAAAGGTGAAAGTTGAACGATATGA	2.08	2.34	1.51	0.648	3.71	1.79	-0.127	0.139
CCTGCTAGCTCAATGGTCAGCTAAAGCAGCTCGC	0.464	-0.547	-0.75	0.0586	-0.756	-0.535	-0.555	-0.94
TCTAGCAGGCCAGAGGGTCACTCATGAGGTACGG	2.62	2.59	2.22	-0.0474	2.55	1.59	-0.102	0.736
CCTCGTTGGTCAAGGTCACACACGCTATAGGTAC	4.51	4.58	5.23	1.8	4.83	4.05	4.37	3.86
CCGAGTAGGTTATGGGGCATTCAGGCAACGGTGA	1.08	0.469	0.552	0.0295	0.728	0.503	0.317	-0.196
TCTGCTAGGCCAACGATGGTCAGCTAATCTGCTA	0.00128	-0.269	0.329	-0.26	-0.518	-0.441	-1.26	-1.49
TCATATAGGTAAAAGCTAGGTGAAAGTCCGATCT	0.265	0.433	0.218	1.44	0.939	1.3	0.0247	-0.0504
CCGACTGGGGCAAAGGTTACCCTACTCAGTACGA	1.96	3.01	1.49	-0.029	3.13	1.72	0.249	0.136
ACTTACTGGTCAACGAGGTTATAGCACGCGTATA	1.88	1.72	1.94	1.16	1.85	2.26	1.22	1.71
TTCCCAAGGTGAGCTGAGGTCGTTGATCCAACTC	1.95	1.28	0.949	0.117	1.34	4.52	2.4	2.61
